# Compound activity deposited in PubChem by several laboratories.
# Anthrax LF inh2 – anthrax lethal factor protease inhibition; multiplex microsphere protease cleavage assay, LF; inhibition, % at 10 µM; P15917; 360,000 compounds, 0.12% hits; note: plate controls were buffer without enzyme for full effect and enzyme alone for no effect
# BoNT F protease – BoNT F light chain protease inhibition | Multiplex microsphere protease cleavage assay, flow cytometry | inhibition, % at 10 µM | 360,000 compounds, 0.22% hits | AID 588497; in the data active = inhibition above about 35%, passing the limit was not always enough; inconclusive = no clear call, values can overlap the other calls; note: plate controls were buffer without enzyme for full effect and enzyme alone for no effect
# BoNT-A LC inh2 – inhibitors of Botulinum neurotoxin A light chain protease. multiplex microsphere protease substrate cleavage, flow cytometry. 360,000 compounds, 0.17% hits. inhibition, % at 10 µM; note: plate controls were buffer without enzyme for full effect and enzyme alone for no effect
# Autofluor counter – counter-screen for toxin protease inhibitors: compound fluorescence; compound autofluorescence counterscreen, microsphere flow cytometry; active compounds read high; fluorescence intensity (test concentration not listed); 360,000 compounds, 3.1% hits; in the data active = fluorescence intensity above about 16000; inconclusive = no clear call, values can overlap the other calls
# MazF activator – MazEF (E. coli) toxin RNase activation | P0AE70 | FAM/BHQ RNA-DNA oligo cleavage fluorescence, 5 h | activation, % at 20 µM | 350,000 compounds, 0.32% hits; in the data active = activation above about 50%
# Target sequence (P0AE70 whole entry, looked up): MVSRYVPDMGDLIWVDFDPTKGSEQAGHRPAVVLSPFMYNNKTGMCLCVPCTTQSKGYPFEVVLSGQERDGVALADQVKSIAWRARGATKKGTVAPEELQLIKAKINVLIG
# Starred values were filed as active, the others as inactive; ? = inconclusive; / = no result shown. Compounds with a hit are over-represented: about 3.7% of the library has one in this group of screens. Cut-off read from the data, not from the text of the source, unless noted: active = inhibition above about 30%; inconclusive = no clear call, values can overlap the other calls; inactive = below that.
SMILES,Anthrax LF inh2,BoNT F protease,BoNT-A LC inh2,Autofluor counter,MazF activator
CN1CCCC1(C)C(=O)NCc1ccc(F)cc1Cl (centres undefined),-10,5,1,3812,/
O=C(NC1CCCCC1)C1CCCN(c2nnnn2-c2ccccc2)C1 (centres undefined),-3,-6,?,17148*,1
COc1cccc(CNC(=O)[C@@H]2CCCN2C(=O)[C@@H]2CCCN2C(=O)c2c(F)cccc2F)c1,-3,-2,-1,4166,/
COc1ccc(CCNC(=O)CSc2nnc(CNc3ccc(Cl)cc3)o2)cc1OC,0,0,-1,21392*,-4
CC(C)CN(Cc1cc2ccccc2[nH]c1=O)C(=O)c1cccnc1,-2,-9,?,22057*,5
CCc1nnc(NC(=O)C2CCCCC2)s1,-7,3,2,22291*,1
CC1CCCCC1NC(=O)C1CCN(S(=O)(=O)N2CCCCCC2)CC1 (centres undefined),-14,11,10,18939*,-1
OC(CN(Cc1ccccc1)Cc1ccccc1)c1ccccc1 (centres undefined),-4,-5,-1,3989,9
N#Cc1sc2nc3c(c(-c4cccnc4)c2c1N)CCC3,-8,-4,2,5107,-3
CC(C)CCNC(=O)CN(CCN1CCOCC1)C(=O)Cn1nnc(-c2ccc(F)cc2)n1,-1,-1,-2,22983*,-2
Cc1ccc(-c2nc3ccc(Cl)cn3c2Cc2cccc(F)c2)cc1,3,7,1,8165,/
C=CCn1c(O)c(C(CC)=NCc2ccco2)c(=O)[nH]c1=O,-3,?,?,3841,3
Cc1ccc2nc3cc([N+](=O)[O-])cc([N+](=O)[O-])c3cc2c1,-8,-11,5,4075,354*
COc1ccc(C(C)(NC(C)=O)c2nc(-c3ccccc3OC)cs2)cc1 (centres undefined),-6,-5,0,3775,/
CCn1c(COc2ccccc2)nnc1SCC(=O)Nc1cc(OC)ccc1OC,4,-3,-3,10919,-2
C1=C(CCNCc2ccccc2)CCCC1,-2,-5,?,23029*,11
Cc1cc(O)cc(O)c1C=NCc1ccco1,0,1,-1,2036,90*
O=C(NC1CCCCC1)N1CCCCCC1,-2,2,1,7826,-10
Cc1cc(SCC(=O)c2cccs2)n2nc(C)c(-c3ccc(Cl)cc3)c2n1,-1,-3,-1,1987,-7
Cc1ccc2oc3nc(C)c(C(=O)Nc4cccc(C(F)(F)F)c4)cc3c(=O)c2c1,-3,2,?,22965*,10
CCCCCN1C(=O)/C(=C/c2c(N3CCc4ccccc4C3)nc3ccccn3c2=O)SC1=S,-1,-23,25,21934*,-9
CCCCN(CC)CCNS(=O)(=O)c1ccc2c(c1)oc(=O)n2C,2,0,2,15823,6
O=C(NNc1ncc(C(F)(F)F)cc1Cl)c1ccc(Cl)c(Cl)c1,/,/,/,/,10
Cc1ccc(S(=O)(=O)c2nc(C(C)(C)C)oc2N2CCOCC2)cc1,1,-2,0,16379*,-7
COc1cc(OC)nc(NC(=O)C(C)C)n1,1,12,0,4830,4
SMILES,Anthrax LF inh2,BoNT F protease,BoNT-A LC inh2,Autofluor counter,MazF activator
CC1(C)ON=C(c2ccc(C(F)(F)F)cc2)NC1=O,-2,-4,0,5007,/
CNc1cc(-c2ccc(OC)nc2)ncn1,0,0,0,2954,/
COc1cc(CN(C)CCc2ccccc2)ccc1OCc1ccccc1,0,24,5,8500,-1
CC(=O)Nc1ccc(C(=O)N2CCCCC2c2cc(C(=O)NCc3cccnc3)no2)cc1 (centres undefined),-4,-7,-1,4372,/
CN(C)CCNCCCNc1c2ccccc2nc2cccc([N+](=O)[O-])c12,-41,-84,0,3035,-4
CC1(C(=O)N2CCOCC2)CCCCC1,7,?,-3,4118,-2
CSc1ccc(C(=S)N2CCN(Cc3ccccc3)CC2)cc1,-17,13,7,19865*,2
CC1CCC(NC(=O)CSc2nncn2C)CC1 (centres undefined),0,2,0,3885,11
Cc1nc(-c2cccnc2)sc1C(N)=O,-3,-9,-2,16867*,8
Cc1cc2c(n1-c1ccc(Cl)cc1)CC(C)(C)CC2=O,-7,-6,-1,19623*,-4
CCOc1cccc(CNC2CN3CCC2CC3)c1 (centres undefined),-2,-1,?,16409*,9
COC(=O)c1sccc1NC(=O)c1csc(C)c1,-2,1,0,16143*,-2
CN(c1ccc(OCC(=O)N2CCC(C(N)=O)CC2)cc1)S(=O)(=O)c1cccs1,-7,1,?,21812*,10
O=C(NCCCN1CCCC1=O)c1ccc2c(c1)OCO2,1,1,?,20949*,-12
Cc1cc(C(=O)NNC(=S)NCC2CCCO2)cs1 (centres undefined),-8,1,2,19574*,6
COC(=O)c1ccccc1C(=O)N1CCCC(CNC(=O)c2ccc(F)cc2)C1 (centres undefined),0,1,-1,5867,2
O=C(Nc1ccc(Br)cc1)C1CCN(C(=O)c2ccc(F)cc2)CC1,-1,4,0,2076,3
Cn1cc(CN2CCC(C(=O)NC(c3ccc(F)cc3)c3ccc4ccccc4n3)CC2)c2ccccc21 (centres undefined),-1,-16,0,4176,/
CC(=O)Nc1ccc(C(=O)CSc2cc(C)c3cccc(C)c3n2)cc1,-1,-7,0,10871,78*
O=C(N/N=C/c1ccc(Sc2nc3ccccc3s2)c([N+](=O)[O-])c1)c1ccccn1,0,-9,-2,7345,101*
O=C(NCCc1ccccc1)c1cccnc1,-1,0,0,3365,1
COc1ccc(NC(=O)c2cccnc2Nc2ccccc2)cc1,0,-11,-8,23086*,12
CCN1C(=O)C(CC(=O)NC2CCCCC2)N(CC)C1=O (centres undefined),-3,0,-1,3377,4
O=C(C=CC=Cc1ccccc1)c1ccc([N+](=O)[O-])cc1,0,-3,3,3621,-6
CCOc1ccc(-c2ncncc2-c2ccc(OC)c(OC)c2)c(O)c1,2,?,-2,3878,2
CN1CCN(C(=O)C(=O)c2cn(CC(=O)N3CCCCCC3)c3ccccc23)CC1,36*,12,10,4647,-14
Cc1cc(=O)n(-c2ccc3ccccc3n2)[nH]1,1,0,0,17043*,-5
CCOc1ccc2nc(SCC(=O)N3CCCc4ccccc43)sc2c1,-6,2,?,21324*,2
COc1ccccc1Cn1c(=S)[nH]c2cc(C(=O)NCCCN3CCOCC3)ccc2c1=O,-1,10,0,5953,15
